Assay [1] can be described thus: qHTS assay to identify small molecule antagonists of the glucocorticoid receptor (GR) signaling pathway - cell viability counter screen (AID 720693). Also: nearly all actives have a fitted effect of over 55% in size. For orientation: Quantitative high-throughput screening tests each substance at several concentrations.
A short description of assay [2]: qHTS assay for identifying genotoxic compounds that show differential cytotoxicity against isogenic chicken DT40 cell lines with known DNA damage response pathways - wild type cell line (AID 743012). Also: nearly all actives have a fitted effect of over 60% in size. Also: potency is read from the fitted curve at half-maximal effect. Put shortly:
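Viability of DNA repair-proficient chicken DT40 cells was assessed by CellTiter-Glo luminescence following 40 h compound exposure at 37 C/5% CO2.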

The nature of assay [3]: qHTS assay for identifying genotoxic compounds that show differential cytotoxicity against isogenic chicken DT40 cell lines with known DNA damage response pathways - Rev3 mutant cell line (AID 743014). Also: nearly all actives have a fitted effect of over 55% in size. Also: potency is read from the fitted curve at half-maximal effect.
Assay [4] can be described thus: qHTS assay for identifying genotoxic compounds that show differential cytotoxicity against isogenic chicken DT40 cell lines with known DNA damage response pathways - Rad54/Ku70 mutant cell line (AID 743015). Also: nearly all actives have a fitted effect of over 60% in size. Also: potency is read from the fitted curve at half-maximal effect.
The nature of assay [5]: qHTS assay to identify small molecule antagonists of the androgen receptor (AR) signaling pathway - cell viability counter screen (AID 743033; also: nearly all actives have a fitted effect of over 45% in size; also: potency is read from the fitted curve at half-maximal effect).
The target of assay [6] is Androgen receptor (Homo sapiens) (UniProt P10275). Nature of the assay: qHTS assay to identify small molecule antagonists of the androgen receptor (AR) signaling pathway (AID 743035; active = well fitted inhibition curve with a large enough effect in the signal ratio in the repeat runs, not every such curve was filed as active; the % refers to the signal ratio; also: potency is read from the fitted curve at half-maximal effect). The method, boiled down:
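Reporter HEK293 cells were exposed to compounds and R1881 overnight (16 h, 37C); beta-lactamase activity was then quantified by FRET fluorescence.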

Assay [7] has the same target. The experiment in a line: qHTS assay to identify small molecule agonists of the androgen receptor (AR) signaling pathway (AID 743036; active = well fitted activation curve with a large enough effect in the signal ratio in the repeat runs, with a control signal flat, not every such curve was filed as active; the % refers to the signal ratio). Put shortly: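 Agonist activity was scored by beta-lactamase reporter fluorescence in stably transfected HEK293 cells exposed to compounds for 16 h at 37C and 5% CO2. Substrate loading took 2 h at room temperature.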
The target is the same in assay [8]. The experiment in a line: qHTS assay to identify small molecule agonists of the androgen receptor (AR) signaling pathway using the MDA cell line (AID 743040; also: nearly all actives have a fitted effect of over 20% in size; also: potency is read from the fitted curve at half-maximal effect). Put shortly: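 Stable MMTV-luciferase reporter in MDA-kb2 cells; note the promoter carries GR as well as AR response elements. 16 h compound treatment, 37C, 0% CO2; ONE-Glo luminescence endpoint.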
The nature of assay [9]: qHTS assay to identify small molecule antagonists of the androgen receptor (AR) signaling pathway using the MDA cell line - cell viability counter screen (AID 743041; also: nearly all actives have a fitted effect of over 45% in size; also: potency is read from the fitted curve at half-maximal effect). The method, boiled down: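 Using the breast carcinoma line MDA-kb2 AR-luc, test chemicals were co-incubated with R1881 for 16 h; CellTiter-Fluor reagent, added at 15.5 h, provided a fluorescence measure of live cells.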

Assay [10] addresses Androgen receptor (Homo sapiens) (UniProt P10275). The experiment in a line: qHTS assay to identify small molecule antagonists of the androgen receptor (AR) signaling pathway using the MDA cell line (AID 743042; also: nearly all actives have a fitted effect of over 55% in size; also: potency is read from the fitted curve at half-maximal effect). Put shortly: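 Antagonist mode: compounds plus R1881 agonist added to MDA-kb2 AR-luc cells, incubated 16 h at 37C. Luciferase reporter luminescence quantified, with multiplexed CellTiter-Fluor readout for cell viability.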

Assay [11] in a line: qHTS assay to identify small molecule antagonists of the thyroid receptor (TR) signaling pathway - cell viability counter screen (AID 743064). Also: nearly all actives have a fitted effect of over 50% in size. Also: potency is read from the fitted curve at half-maximal effect. The method, boiled down:
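Same-well viability check: GH3.TRE-Luc cells stimulated with 1 nM T3 alongside test compound for 23.5 h, followed by CellTiter-Fluor fluorescence.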

Assay [12] in a line: qHTS assay to identify small molecule antagonists of the thyroid receptor (TR) signaling pathway (AID 743065). Also: nearly all actives have a fitted effect of over 55% in size. Also: potency is read from the fitted curve at half-maximal effect. As to activity, negative = inhibition: series mostly up to about 70 µM. Put shortly:
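Antagonism measured as loss of luciferase signal in GH3 cells stably carrying a TRE-luciferase reporter, co-treated with compound and T3 (1 nM final) for 23.5 h at 37 C. Viability was read in the same well by CellTiter-Fluor.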

For assay [13], the system named is thyroid hormone receptor (rat, GH3 cells). The experiment in a line: qHTS assay to identify small molecule agonists of the thyroid receptor (TR) signaling pathway (AID 743066; calls by dose curve).
The target in assay [14] is Estrogen receptor (Homo sapiens) (UniProt P03372). Nature of the assay: qHTS assay to identify small molecule agonists of the estrogen receptor alpha (ER-alpha) signaling pathway (AID 743075; calls by dose curve).
Sequence of Estrogen receptor (Homo sapiens) (P03372 whole entry, looked up): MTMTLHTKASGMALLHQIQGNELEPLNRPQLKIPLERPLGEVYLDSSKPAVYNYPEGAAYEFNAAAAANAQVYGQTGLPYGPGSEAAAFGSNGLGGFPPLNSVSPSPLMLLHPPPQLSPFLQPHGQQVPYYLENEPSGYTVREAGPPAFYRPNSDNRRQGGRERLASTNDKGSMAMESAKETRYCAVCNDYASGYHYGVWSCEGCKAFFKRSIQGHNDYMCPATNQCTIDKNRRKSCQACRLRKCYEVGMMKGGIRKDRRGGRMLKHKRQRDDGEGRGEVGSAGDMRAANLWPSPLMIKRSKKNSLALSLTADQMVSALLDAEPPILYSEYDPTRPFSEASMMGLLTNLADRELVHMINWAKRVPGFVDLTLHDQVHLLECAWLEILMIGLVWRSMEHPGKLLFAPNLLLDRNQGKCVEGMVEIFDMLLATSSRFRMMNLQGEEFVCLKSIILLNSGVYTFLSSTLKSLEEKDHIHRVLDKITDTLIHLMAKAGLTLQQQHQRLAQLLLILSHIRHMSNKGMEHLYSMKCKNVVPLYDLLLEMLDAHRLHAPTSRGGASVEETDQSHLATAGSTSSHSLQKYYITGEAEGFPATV
The target is the same in assay [15]. Nature of the assay: qHTS assay to identify small molecule agonists of the estrogen receptor alpha (ER-alpha) signaling pathway using the BG1 cell line (AID 743079). Also: nearly all actives have a fitted effect of over 20% in size.
Assay [16] in a line: qHTS assay to identify small molecule antagonists of the estrogen receptor alpha (ER-alpha) signaling pathway using the BG1 cell line (AID 743080; calls by dose curve;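 also: BG1 cells stimulated with 17beta-estradiol alongside compound; series mostly up to about 70 µM; nearly all actives have a fitted effect of over 25% in size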). Put shortly: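 Seeding, 24 h rest, compound transfer from DMSO, 17beta-estradiol addition, 21.5 h incubation, CellTiter-Fluor (30 min, 37 C), then ONE-Glo (30 min, room temperature): this sequence was run on BG1-Luc-4E2 reporter cells.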

Assay [17] in a line: qHTS assay to identify small molecule antagonists of the estrogen receptor alpha (ER-alpha) signaling pathway using the BG1 cell line - cell viability counter screen (AID 743081).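 Also: compound given together with 17beta-estradiol as the ER stimulus; nearly all actives have a fitted effect of over 45% in size.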 Also: potency is read from the fitted curve at half-maximal effect. As to activity change, negative = cytotoxicity: series mostly up to about 70 µM.
Another assay concerns the target Aromatase (Homo sapiens) (UniProt P11511). Nature of the assay: qHTS assay to identify aromatase inhibitors (AID 743083). Also: nearly all actives have a fitted effect of over 55% in size. Also: potency is read from the fitted curve at half-maximal effect. As to activity, negative = inhibition: series mostly up to about 70 µM.
In assay [18] the target is Estrogen receptor (Homo sapiens) (UniProt P03372). Nature of the assay: qHTS assay to identify small molecule antagonists of the estrogen receptor alpha (ER-alpha) signaling pathway (AID 743069; active = well fitted curve in the direction sought with a large enough effect in the signal ratio in the repeat runs, not every such curve was filed as active; the % refers to the signal ratio). Put shortly: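 Fluorescence intensity from a beta-lactamase FRET substrate served as the read-out. Cells: HEK293 with stably integrated ER-alpha-UAS-bla reporter. Agonist 17beta-estradiol was co-added with compounds; incubation 18 hr at 37C, substrate 2 hr at room temperature.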

Assay [19] is described as follows: qHTS assay to identify small molecule antagonists of the estrogen receptor alpha (ER-alpha) signaling pathway - cell viability counter screen (AID 743074; calls by dose curve; also: nearly all actives have a fitted effect of over 45% in size; also: potency is read from the fitted curve at half-maximal effect).

Values joined by “and” are separate entries in the source; they are usually repeats but may differ in a detail not shown here. Equal entries are not always repeated. Inconclusive results are not listed. The source holds several records for some structures; these can differ, active in one and inactive in another. Active and inactive are the calls of the source. Unless noted, calls follow the shape of the dose curve; as a rule, active = well fitted curve in the direction sought with a large enough effect in the repeat runs; inconclusive = weak or mixed curves; inactive = no such curve, though single readings can be large; an effect the other way counts as inactive or inconclusive.
% is scaled to controls: 0 for no effect and ±100 for the full control effect.

Sequence of Aromatase (Homo sapiens) (P11511 whole entry, looked up): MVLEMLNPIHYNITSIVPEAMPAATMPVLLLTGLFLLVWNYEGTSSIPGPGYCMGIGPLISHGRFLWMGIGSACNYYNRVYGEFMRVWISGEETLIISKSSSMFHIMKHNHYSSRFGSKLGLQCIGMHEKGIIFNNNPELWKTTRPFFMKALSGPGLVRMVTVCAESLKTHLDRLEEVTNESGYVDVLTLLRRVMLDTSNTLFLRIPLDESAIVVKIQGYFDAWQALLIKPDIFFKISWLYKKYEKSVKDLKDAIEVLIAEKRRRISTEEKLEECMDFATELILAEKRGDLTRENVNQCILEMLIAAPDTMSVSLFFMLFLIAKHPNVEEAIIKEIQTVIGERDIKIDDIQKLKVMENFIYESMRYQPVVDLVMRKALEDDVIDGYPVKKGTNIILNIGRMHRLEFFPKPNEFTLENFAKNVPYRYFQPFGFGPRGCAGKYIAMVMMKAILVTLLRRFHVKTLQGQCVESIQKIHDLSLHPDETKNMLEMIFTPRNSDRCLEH
Sequence of Androgen receptor (Homo sapiens) (P10275 whole entry, looked up): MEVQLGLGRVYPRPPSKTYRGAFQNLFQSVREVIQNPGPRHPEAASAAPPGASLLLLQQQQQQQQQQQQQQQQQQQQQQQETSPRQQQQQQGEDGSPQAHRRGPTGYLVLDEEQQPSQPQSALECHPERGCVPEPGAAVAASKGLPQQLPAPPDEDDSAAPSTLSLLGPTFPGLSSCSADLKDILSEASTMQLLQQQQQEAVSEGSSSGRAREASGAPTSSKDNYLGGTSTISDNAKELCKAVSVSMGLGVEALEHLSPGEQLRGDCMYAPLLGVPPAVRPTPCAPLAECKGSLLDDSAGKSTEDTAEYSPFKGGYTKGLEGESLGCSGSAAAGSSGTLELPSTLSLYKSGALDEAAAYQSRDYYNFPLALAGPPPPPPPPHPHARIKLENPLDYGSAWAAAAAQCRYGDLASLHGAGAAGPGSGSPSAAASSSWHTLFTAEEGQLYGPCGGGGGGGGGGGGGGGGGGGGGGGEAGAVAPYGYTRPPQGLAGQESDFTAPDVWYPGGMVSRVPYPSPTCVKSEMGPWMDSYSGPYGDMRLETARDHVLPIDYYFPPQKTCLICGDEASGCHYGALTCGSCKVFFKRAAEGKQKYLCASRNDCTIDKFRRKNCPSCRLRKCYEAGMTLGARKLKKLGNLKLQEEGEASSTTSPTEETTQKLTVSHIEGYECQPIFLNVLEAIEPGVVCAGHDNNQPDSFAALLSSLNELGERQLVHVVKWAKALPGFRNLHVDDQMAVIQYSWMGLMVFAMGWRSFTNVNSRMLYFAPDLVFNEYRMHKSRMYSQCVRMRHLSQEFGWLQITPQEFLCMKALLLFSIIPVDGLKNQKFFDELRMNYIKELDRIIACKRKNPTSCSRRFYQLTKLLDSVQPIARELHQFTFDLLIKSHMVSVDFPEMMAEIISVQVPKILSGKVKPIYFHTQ

Regarding `CCO[C@H](Cc1ccc(OCCc2ccc(OS(C)(=O)=O)cc2)cc1)C(=O)O`, the Potency result in assay [1], in assay [2], in assay [3], in [4], in [5] and in [6] was “inactive” each time. For the same molecule, the Potency entry in [7], in assay [8], in assay [9], in assay [10], in [11] and in [12] was “inactive” each time. Further, the Potency result (in assay [13]; in [14]; in [15]; in assay [16]; in [17]; in the assay with Aromatase (Homo sapiens)) was “inactive” throughout.
Take `O=C(O)CNCC(=O)O`: the viability change, negative = cytotoxic in [1] was -8.93% [at 7.04 µM] (inactive); in [9], -11.9% [at 8.47 µM] (inactive). The activity change, negative = cytotoxicity in assay [2] was 8.65% [at 8.52 µM] (inactive); in [4], 1.1% [at 8.55 µM] (inactive); in assay [5], 1.48% [at 7.04 µM] (inactive); in assay [17] it was -9.74% [at 8.47 µM] (inactive). Moreover, the activity, negative = cytotoxicity in assay [3] was -2.98% [at 8.53 µM] (inactive); in assay [19] it was -3.67% [at 6.72 µM] (inactive). Also, the activity change, negative = inhibition in assay [6] was 0.788% [at 7.04 µM] (inactive); in assay [10], 1.72% [at 8.47 µM] (inactive); in assay [16], 0.887% [at 8.47 µM] (inactive). Further, the activation in [7] was -0.671% [at 6.9 µM] (inactive); in assay [13], -1.57% [at 8.08 µM] (inactive); in assay [14], -4.82% [at 6.71 µM] (inactive); in assay [15], 2.44% [at 8.47 µM] (inactive). Also, the activity change in assay [8] was 1.91% [at 8.47 µM, stronger effect = higher value] (inactive). In [11], the activity change, negative = cytotoxic was 2.43% [at 8.44 µM] (inactive). The activity, negative = inhibition in assay [12] is -3.78% [at 8.44 µM] (inactive); in assay [18], -6.23% [at 6.71 µM] (inactive); with Aromatase (Homo sapiens), 14.5% [at 8.47 µM] (inactive).
Consider `C[C@@H](c1ncncc1F)C(O)(Cn1cncn1)c1ccc(F)cc1F` (some centres undefined), for which the Potency entry in assay [1], in assay [2], in [3], in assay [4], in [5] and in assay [6] was “inactive” in each case. For the same molecule, the Potency entry in [8], in [10], in assay [12], in [13], in [18] and in assay [14] was “inactive” in each case. For the same molecule, the Potency entry (in [15]; in assay [16]; in assay [17]; with Aromatase (Homo sapiens)) was “inactive” throughout.
Take `Nc1cc(C(=O)O)c(O)c(S(=O)(=O)O)c1`: the Potency result in [1], in assay [2], in [3], in assay [4], in assay [5] and in assay [9] was “inactive” in each case. Further, the Potency result (in [11]; in assay [12]; in assay [13]; in assay [19]; in assay [17]; in the assay with Aromatase (Homo sapiens)) was “inactive” in each case.
As to `CN(C)c1ccc(C(c2ccccc2)c2ccc(N(C)C)cc2)cc1`, the Potency entry in [1], in assay [5], in [7], in assay [8], in assay [10] and in assay [11] was “inactive” each time. The Potency entry (in assay [13]; in assay [19]; in assay [17]; with Aromatase (Homo sapiens)) was “inactive” each time. Further, the Potency was 6.86 µM (active) in assay [2], 6.86 µM (active) in assay [3], 8.63 µM (active) in [4] and 24.3 µM (active) in assay [12].
As to `C/C(=C(\CCOP(=O)(O)O)SC(=O)c1ccccc1)N(C=O)Cc1cnc(C)nc1N`, the Potency entry in assay [1], in assay [2], in assay [3], in assay [4], in assay [5] and in assay [6] was “inactive” each time. The Potency entry in assay [9], in assay [10], in [11], in [12], in assay [13] and in [18] was “inactive” in each case. In addition, the Potency result (in assay [19]; in assay [14]; in assay [15]; in assay [16]; in [17]; with Aromatase (Homo sapiens)) was “inactive” throughout. For the same molecule, the Potency in [8] is 12.7 µM (active).
Regarding `CCCCCCCCCc1ccc(OCCOCCO)cc1`, the Potency result in [1], in [7], in assay [8] and in [13] was “inactive” throughout. Also, the Potency is 2.37 µM (active) and 909 nM (active) in assay [2]; 3.76 µM (active) and 1.81 µM (active) in assay [3]; 3.76 µM (active) and 1.81 µM (active) in assay [4]; 13.4 µM (active) and 8.17 µM (active) in [5]; 5.35 µM (active) and 4.6 µM (active) in assay [6]; 11.1 µM (active) and 5.11 µM (active) in [9]. Moreover, the Potency was 4.73 µM (active) and 1.44 µM (active) in assay [10]; 18.8 µM (active) and inactive in [11]; 15.1 µM (active) and 16.3 µM (active) in assay [19]; 15 µM (active) in assay [17]; 22.8 µM (active) with Aromatase (Homo sapiens).

The record behind these values is PubChem BioAssay (Tox21).
